The record followed here is PubChem BioAssay AID2685 (National Center for Advancing Translational Sciences (NCATS), 2010).

Among all 320,000 compounds or so, about 2,100 (0.66%) were called active. Roughly 53% stayed inconclusive and do not appear here. Calls come from the whole dose curve; as a rule, active = well fitted inhibition curve with a large enough effect in the signal ratio, with a control signal flat (not every such curve was filed as active); inconclusive = small, poorly fitted or top-dose-only effect, or effect the other way, or a change in a side signal; inactive = flat fitted curve, though single readings scatter; the % refers to the signal ratio. This excerpt belongs to a sample that is enriched for actives.
Potency is the fitted concentration of half-maximal effect.

This experiment can be described thus: qHTS Assay for Lipid Storage Modulators in Drosophila S3 Cells.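 For cell number change: cells counted by Cell Tracker Red CMTPX staining in the red channel.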 The note with it: BODIPY lipid droplet fluorescence, 18-24 h, cells fed with added oleic acid; cell number change: measured here: cell count max response; series mostly up to 46.1 µM. In short, it runs like this:
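Drosophila S3 cells got compounds at several concentrations plus oleic acid (400 uM solution). Laser-scanning cytometry with 488 nm excitation read lipid droplets at 500-530 nm and cells at 575-640 nm. Percent activity was relative to 20 uM Triacsin C.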
Take `O=C(N/N=C/c1sc(N2CCOCC2)nc1-c1ccccc1)c1cccc(S(=O)(=O)N2CCCC2)c1`: the Potency result was “inactive” and the cell number change came out at 111%.

In the case of `Cc1c(N=Cc2ccco2)c(=O)n(-c2ccccc2)n1C`, the Potency entry is “inactive” and the cell number change was found to be 8.07%.

On to `Cc1ccc(C)c(S(=O)(=O)N2CCN(C(=O)c3cccn3C)CC2)c1`, for which the Potency entry was “inactive” and the cell number change is -13.9%.

For the molecule `Cc1c(C(=O)N2CCCCC2)c(S(=O)(=O)NCCc2ccccc2)c(C)n1C`, the Potency result is “inactive” and the cell number change is -0.59%.

Turning to `COC(=O)c1c(NC(=O)CC2SC(N)=NC2=O)sc2c1CCCC2` (stereo not given), the Potency result is “inactive”.

`CCOC(=O)c1c(NC(=O)c2ccc(S(=O)(=O)N3CCOCC3)cc2)sc2c1CCN(C(C)C)C2`: the Potency entry was “inactive” and the cell number change was determined as 6.84%.

Take `COc1cccc(/C=N/NC(N)=S)c1OCc1cccc(Cl)c1`: the Potency is 8.2 µM (active) and the cell number change was 0.0836%.

As for `Fc1ccc(COc2ccc(-c3nnco3)cc2)c(Cl)c1`, the Potency entry is “inactive” and the cell number change was 3.42%.

Regarding `Fc1ccc(-c2ccc(/C=N\n3cnnc3)o2)cc1Cl`, the Potency entry is “inactive”.

In the case of `O=C(/C=C/c1ccccc1)Nn1c(-c2cccs2)nc2ccccc2c1=O`, the Potency entry was “inactive” and the cell number change was 20.7%.

As for `Cc1cc(OC(C)C(=O)NNC(=O)Nc2ccc(F)cc2F)cc(C)c1Cl` (stereo not given), the Potency result is “inactive” and the cell number change was 12.3%.

As for `COc1cccc(N2CCN(c3ccc4nnc(CCC(=O)Nc5cccc(C(C)=O)c5)n4n3)CC2)c1`, the Potency entry was “inactive” and the cell number change is -9.88%.

Turning to `Cc1ccc(C(=O)NC2CCS(=O)(=O)C2)cc1S(=O)(=O)N1CCOCC1` (stereo not given), the Potency entry was “inactive” and the cell number change was 10.2%.

Turning to `Cc1csc(NC(=O)c2cnc3ccccc3n2)n1`, the Potency is 1.64 µM (active).

For `COc1ccc(OC)c2[nH]c(=O)c(CCNC(=O)c3ccc(S(=O)(=O)N4CCCC4)cc3)cc12`, the Potency entry was “inactive” and the cell number change is 1.32%.

With `CCCCc1ccc(NC(=O)CSc2nc(=O)n(CCCN3CCOCC3)c3c2CCC3)cc1`, the Potency entry is “inactive” and the cell number change was determined as 12.5%.

With `CCN(C(=O)COC(=O)c1ccc(Cl)c(N)c1)C1CCS(=O)(=O)C1` (stereo not given), the Potency entry is “inactive” and the cell number change was 6.77%.

With `CN(Cc1cnn(C)c1)C(=O)c1cc(COc2c(F)cccc2F)on1`, the Potency result was “inactive” and the cell number change stood at 16.3%.

`O=C(CN(Cc1ccc(F)cc1)C(=O)c1csnn1)NC1CCCC1`: the Potency result is “inactive” and the cell number change is 10.5%.

Take `CCOC(=O)c1cc(=O)c2c([N+](=O)[O-])ccc(OC)c2o1`: the Potency entry is “inactive” and the cell number change came out at -14.1%.

For the molecule `CC(C)(C)N(Cc1ccccc1)C(=O)COC(=O)c1ccc(Br)o1`, the Potency entry is “inactive” and the cell number change is -7.45%.

As to `COc1cc2c(cc1OC)CN(C(=S)Nc1ccc(C)cc1C)CC2`, the Potency result is “inactive” and the cell number change stood at -5.84%.

Consider `COc1ccc(NC(=O)CN2CCC(C(=O)c3ccc(F)cc3)CC2)c(OC)c1`, for which the Potency entry is “inactive” and the cell number change was -0.87%.

As for `O=C(COc1ccc([N+](=O)[O-])cc1)N1CCc2ccccc2C1`, the Potency entry is “inactive” and the cell number change is 20%.

Take `CCOC(=O)c1ccccc1OC(=O)CS(=O)c1ccccc1[N+](=O)[O-]` (stereo not given): the Potency entry is “inactive” and the cell number change was -21.3%.

As for `CC(=O)Nc1ccc(S(=O)(=O)NCCC(=O)OCc2nc(N)nc(Nc3ccccc3C)n2)cc1`, the Potency result was “inactive” and the cell number change came to 3.4%.

As for `Cc1nc(C)c(C(=O)OCC(=O)Nc2cccc(C)c2C)s1`, the Potency is 16.4 µM (active) and the cell number change was -21.3%.

For the molecule `COCCN(C(=O)c1ccco1)c1nnc(-c2ccc(F)cc2)s1`, the Potency entry was “inactive” and the cell number change was 4.04%.

In the case of `O=C(Nc1ccncc1)OCc1ccccc1`, the Potency result is “inactive” and the cell number change was -15%.

In the case of `COC(=O)CCN(c1ccccc1)S(=O)(=O)c1cc(-c2cc(C)no2)ccc1OC`, the Potency result was “inactive”.

Regarding `Cc1cc(Cl)ccc1NC(=S)NCC(C)C`, the Potency entry is “inactive” and the cell number change was -2.85%.

With `Cc1nn(-c2ccccc2)c2[nH]c(=O)c(CNCCN3CCOCC3)cc12`, the Potency was 23.1 µM (active) and the cell number change turned out to be -6.25%.

With `COc1ccc2c(c1)cc(C(=O)N[C@@H](Cc1ccccc1)C(=O)O)n2C`, the Potency result is “inactive”.

As to `CCN1CCN(Cc2ccc(NC(=O)c3ccc(C)c(/C=C/c4cnc(Nc5cc(N6CCNCC6)nc(C)n5)cn4)c3)cc2C(F)(F)F)CC1`, the Potency was 18.4 µM (active) and the cell number change was -17.2%.

With `CC(C)NC(=O)C(=O)Nc1cc2c3c(c1)CCC(=O)N3CCC2`, the Potency is 11.6 µM (active) and the cell number change was -25.7%.

For `COc1ccc(N2CCN(C(c3ccc4ncccc4c3)c3nnnn3C(C)C)CC2)cc1` (stereo not given), the Potency result was “inactive” and the cell number change was 3.49%.

Regarding `O=C(Nc1ccc(Cl)cc1)C1CCC(=O)N1Cc1ccccc1Cl` (stereo not given), the Potency entry is “inactive” and the cell number change is -16.5%.

`COC(=O)[C@@H](NC(=O)NCc1ccccc1F)C(C)C`: the Potency is 25.9 µM (active) and the cell number change came out at -6.12%.

As to `CCn1cc(S(=O)(=O)NC(C)c2cc(OC)ccc2OC)cn1` (stereo not given), the Potency entry was “inactive” and the cell number change amounted to 5.77%.

With `CCc1ccccc1NC(=S)N(CCN1CCCCC1)Cc1ccco1`, the Potency entry was “inactive” and the cell number change is 5.79%.

With `COc1ccc(N(C(=O)Cn2nnc(-c3ccc(F)cc3)n2)C(C)C(=O)NC2CCCC2)cc1` (stereo not given), the Potency is 1.3 µM (active) and the cell number change came to 10.5%.

As for `O=C(COc1cc2oc(=O)c3c(c2cc1Cl)CCCC3)N1C[C@H]2C[C@@H](C1)c1cccc(=O)n1C2`, the Potency is 1.46 µM (active) and the cell number change is 3.88%.

Take `CCCC1CC(CCc2ccccc2)OS(=O)(=O)N1` (stereo not given): the Potency entry was “inactive” and the cell number change is 22.3%.

In the case of `Cc1ccccc1N1C(=O)C(Oc2ccc(Cl)cc2)C1CNCCCOC(C)C` (stereo not given), the Potency was 23.1 µM (active) and the cell number change was -13.5%.

On to `COc1cccc2c1cc1c(=O)n(CC(=O)NC3CCCCC3)nc(C)n12`, for which the Potency result is “inactive” and the cell number change was -12.9%.

Take `O=C(NCCCn1ccnc1)Nc1ccc(Cl)cc1`: the Potency result was “inactive” and the cell number change came out at -5.93%.

Take `Cc1ccc(NC(=O)c2cccc(C(F)(F)F)c2)cc1NC(=O)c1[nH]cnc1C(N)=O`: the Potency was 0.517 µM (active) and the cell number change was found to be -5.2%.

Consider `O=C(Nc1ccc(F)cc1)c1ccccc1`, for which the Potency result is “inactive”.

On to `O=c1c(Cc2c(F)cccc2Cl)c(O)ccn1Cc1ccc(F)cc1`, for which the Potency entry is “inactive”.

Take `COc1ccccc1CN(C)C(=O)CN1C(=O)c2ccccc2C1=O`: the Potency entry is “inactive” and the cell number change was 14.5%.

Regarding `Cc1ccc(NS(=O)(=O)c2cc(C(=O)O)ccc2Cl)c(C)c1`, the Potency entry was “inactive” and the cell number change is -3.54%.

Consider `c1ccc(-c2csc3ncnc(NCc4ccccn4)c23)cc1`, for which the Potency result was “inactive” and the cell number change came out at -13.1%.

`CCCCSc1nc(O)c(C2OC(=O)c3c2ccc(OC)c3OC)c(=O)n1-c1ccccc1` (stereo not given): the Potency entry was “inactive” and the cell number change was 0.549%.

Take `CCC(Sc1ccc(C(=O)O)cc1)C(=O)O` (stereo not given): the Potency entry is “inactive” and the cell number change came out at 22.4%.

Consider `COc1cccc(-c2cc(C(=O)Nc3cccnc3)c3ccccc3n2)c1`, for which the Potency is 8.2 µM (active).

For the molecule `CC(=O)N1CCN(c2ccc(NC(=O)c3ccco3)cc2)CC1`, the Potency result was “inactive” and the cell number change was -9.52%.

For `O=C(Nc1cccc(O)c1)c1ccccc1`, the Potency entry was “inactive”.
